Only a selection was taken, and hits are over-represented in it overall.
TTR transcr act: TTR transcription activators in neuroblastoma reporter cells, primary screen, cell-based, luminescence, SH-SY5Y, TTR promoter Gaussia luciferase; 92,000 tested, 1.3% active; AID 1117267, 2014; activation, % at 16.7 µM; 100% = recombinant luciferase protein wells;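 active means activation above the mean of all tested compounds plus 3 SD, cut at about 9.5% in these data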;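 further: cells exposed to compounds for one day before reading; 0% = median of all test compound wells on the plate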
TTR inh HuH7: TTR promoter reporter inhibitors in hepatoma cells, counter-screen for TTR transcription activator project, cell-based, luminescence, HuH7 hepatoma. shares compounds with TTR transcr act. HuH7 TTR promoter-Gaussia luciferase reporter. inhibition, % at 16.7 µM. 1,100 tested, 4% active. AID 1117279, 2014;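 active means average inhibition above the solvent-only control wells' mean plus 3 SD, cut at about 15% in these data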;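 further: 0% = cells with DMSO only and 100% = cells with inhibitor control FD; inhibitors lower well luminescence so higher value means more inhibition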
TTR up confirm: TTR transcription activators, retest, confirmation, cell-based, luminescence, SH-SY5Y, triplicate. shares compounds with TTR transcr act. SHSY5Y TTR promoter Gaussia luciferase; 100% = purified Lucia enzyme wells, no cells. activation, % at 16.7 µM. 1,100 tested, under 10 active;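 active means mean activation above a set limit taken from the earlier primary screen, cut at about 11% in these data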;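 further: 0% = DMSO-treated cells and 100% = recombinant Lucia luciferase without cells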
* marks the source's active call; other numbers are inactive results.

SMILES	TTR transcr act	others
COc1ccccc1C(=O)N1CCc2ccccc21	-2.0
COc1ccc(N2CCN(CCCn3ccc(NC(=O)OCc4ccccc4)nc3=O)CC2)cc1	-1.9
NC(=O)COC(=O)c1cc(=O)[nH]c2ccccc12	-0.5
COc1ccc(CC(=O)NNC(=O)CCc2ccccc2)cc1	0.1
Cc1ccccc1CN1CCCCC(NC(=O)Nc2ccccc2)C1=O (stereo not given)	5.4
CCc1ccc(Oc2c(Cl)cnn(-c3ccc(C)cc3)c2=O)cc1	-2.0
CCOC(=O)N1CCN(C(=O)C[C@H]2C(=O)N(CCCOC)C3=CCCC[C@@]32C(=O)OCC)CC1	-0.2
CCc1ccc(Cn2c(=O)n(Cc3ccc(C(=O)NCCCOC)cc3)c(=O)c3ccccc32)cc1	-0.1
CCOC(=O)[C@]12CCCC=C1N(Cc1ccc(OC)cc1)C(=O)[C@@H]2CC(=O)NCc1ccc(C)o1	-0.3
CC1=C(C(=O)OC(C)C)C(c2cccs2)N2C(=O)CCSC2=N1 (stereo not given)	-2.2
C[C@H]1[C@@H](OC(=O)NC2CCC2)CC[C@@]23CCCN2C(=O)CCC[C@@H]13	0.5
CC(=O)c1ccc(NC(=O)CN2CCC(NC(=O)C3CCCCC3)CC2)cc1	3.9
O=C(CO/N=C/c1c(Cl)cccc1Cl)NNC(=O)c1cccc(Cl)c1	1.5
CCC(C)C(=O)Nc1ccc(OC)cc1OC (stereo not given)	0.7
O=C1CCC[C@H]2[C@@H](Cc3ccccc3)[C@@H](O)CC[C@]23CCCN13	-2.1
CCOC(=O)[C@]12CCCC3=C1N(CCC3)C(=O)[C@@H](CC(=O)NCC1CCCCC1)C2	-0.5
CC1CCCCC1NC(=O)Cc1ccc(S(=O)(=O)N2CCOCC2)s1 (stereo not given)	0.9
COC(=O)c1cc(-c2cccc3ccccc23)c(=O)n2c1CCC2	-1.0
Cc1ccc(S(=O)(=O)N2CC[C@@]3(Cc4ccccc4)Cc4ccccc4C[C@@H]23)cc1	1.3
CCC(C)NC(=O)Cn1c(=O)sc2ccccc21 (stereo not given)	3.2
CN(CCCn1ccc(N)nc1=O)Cc1ccco1	17.5*	TTR inh HuH7=-9.4;TTR up confirm=-0.4
O=C(Cc1ccc(F)cc1)N/N=C/c1ccccn1	0.7
Cc1ccc(N(C(=O)c2snc(C(N)=O)c2N)C(C(=O)NC2CCCC2)c2ccco2)cc1 (stereo not given)	-3.1
Cc1ccc(OCc2cc(C(=O)N3CCCC3)no2)cn1	-0.7
O=C(NNC(=O)c1cc(-c2ccc(Br)cc2)nc2ccccc12)c1csc(N2CCOCC2)n1	-3.8
SMILES	TTR transcr act	others
COC(=O)c1cccc(Cn2ccc3ccc(-c4ccc5ccn(C(=O)C6CCC6)c5c4)cc32)c1	1.2
O=C(CSc1ncccc1C(=O)O)c1cccc(C(F)(F)F)c1	-1.3
Cn1c(=O)c2c(ncn2CC(O)CNc2ccc(F)cc2)n(C)c1=O (stereo not given)	15.6*	TTR inh HuH7=-11.0;TTR up confirm=0.3
CCOC(=O)c1cnc2c(-c3ccccc3)cnn2c1C	12.6*	TTR inh HuH7=-2.5;TTR up confirm=4.5
O=C(C(c1ccccc1)c1ccccc1)N1CCN(CCN2C(=O)c3cccc4cccc(c34)C2=O)CC1	-0.2
COc1cccc(OCc2cc(C(=O)N3CCN(c4ccccc4O)CC3)no2)c1	11.4*	TTR inh HuH7=3.6;TTR up confirm=1.0
CCOC(=O)[C@]12CCCC=C1N(CCCOC)C(=O)[C@@H]2CC(=O)NCCc1ccccc1OC	0.3
CCCCc1ccc2nc(NC(=O)c3ccc(Br)o3)sc2c1	-1.0
COC(=O)[C@H]1C[C@]2(C/C=C(\C)CCC=C(C)C)c3ccccc3N[C@H]2N1	0.0
Cc1cc2c(s1)c1cnn(Cc3ccc(F)cc3F)c(=O)c1n2C	0.6
COc1cc(CNCC(O)c2ccccc2)ccc1OCc1ccc(Cl)nc1 (stereo not given)	10.5*	TTR inh HuH7=-9.1;TTR up confirm=2.6
CCOC(=O)[C@]12CCCC=C1N(CCCOC)C(=O)[C@@H]2CC(=O)NCC12CC3CC(CC(C3)C1)C2	2.7
O=S(=O)(Oc1ccccc1-c1ccccc1)c1ccccc1	-0.5
CCOC(=O)[C@@H]1[C@H]2COc3ccc(Br)cc3[C@@H]2N2C(=O)N(c3ccc(Cl)cc3)C(=O)[C@@]12C	-0.1
CCN(CC(=O)Nc1ccc(NC(C)=O)cc1)C(=O)c1c(-c2c(F)cccc2Cl)noc1C	17.0*	TTR inh HuH7=-10.2;TTR up confirm=-0.3
COC(=O)[C@@]12CCCCC3=C1N(CCC3)C(=O)[C@H]2CC(=O)NCC1CCCCC1	-0.3
O=C(CNC(=O)c1ccccc1)OC1CCCCC1	0.9
COC(=O)[C@]12C[C@H](CC(=O)NCCCCc3ccccc3)C(=O)N(Cc3cccc4ccccc34)C1=C[C@H](C(C)C)O[C@@H]2C1CC1	0.4
Cn1c(CCc2ccccc2)nnc1SCC(=O)N1CCOCC1	0.7
CCOC(=O)c1c(C)oc2ccc(O)c(CN3CCCCC3)c12	23.4*	TTR inh HuH7=-6.7;TTR up confirm=0.3
CC1(C)O[C@@H](CC(=O)O)[C@]23CO[C@H](C(=O)[C@]4(C)C2CC[C@@]2(C)[C@H](c5ccoc5)OC(=O)C5O[C@]524)[C@@H]13 (stereo not given in full)	21.9*	TTR inh HuH7=-1.5;TTR up confirm=0.5
COCCCNC(=O)c1cccc(OC)c1OC	-1.6
CC(C)N1CCCCC(NC(=O)c2ccc(Br)cc2)C1=O (stereo not given)	1.8
Cc1cc(C)c(C(=O)CC(=O)c2cccnc2)c(C)c1	15.4*	TTR inh HuH7=-7.0;TTR up confirm=0.4
Cc1ccn2cc(-c3ccc(Br)cc3)nc2c1	-2.7
SMILES	TTR transcr act	others
CCCCc1ccc(-c2noc(CCC(=O)NCC)n2)cc1	-1.4
C[C@H]1C=C(C(=O)NCc2nc3ccccc3[nH]2)O[C@@H](OCCCCO)C1	8.9
CC(=O)c1cnc2cc(-c3ccc(Cl)cc3)nn2c1C	12.3*	TTR inh HuH7=13.3;TTR up confirm=-1.2
O=C(CC1C(=O)NCCN1Cc1ccccc1C(F)(F)F)NC1CCCCCC1 (stereo not given)	10.1*	TTR inh HuH7=-7.4;TTR up confirm=1.7
C=CCN(C(=O)[C@@H](C1CC1)[C@@H](O)c1ccc(Cl)cc1)c1ccccc1	0.6
COc1ccc(NC(=O)C(F)(OC)C(F)(F)F)c(OC)c1 (stereo not given)	13.8*	TTR inh HuH7=-8.1;TTR up confirm=0.7
O=C(CSc1nnc(-c2cccc(F)c2)o1)NC1CCCC1	-1.4
CCn1c(=O)cc(SCC(=O)N2CCN(Cc3ccc4c(c3)OCO4)CC2)c2ccccc21	1.3
COc1ccc(NC(=O)/C=C/C(=O)O)c(OC)c1	1.5
CN(C)[C@@H]1CCN(c2ccc3c(c2)OCCCN(C2CC2)S3(=O)=O)C1	0.4
C[C@H]1[C@@H](OC(=O)Nc2ccc(Br)cc2)CC[C@@]23CCCN2C(=O)CCC[C@@H]13	3.0
O=C(COc1ccc(-n2cnnn2)cc1)Nc1ccc(F)c(F)c1	12.8*	TTR inh HuH7=-17.8;TTR up confirm=0.8
Cc1nnc(SCC(=O)NC23CC4CC(CC(C4)C2)C3)s1	1.9
Cn1ccsc1=NC(=O)c1ccccc1OC(F)F	0.7
Cc1ccc(CNc2ncnc3[nH]ncc23)cc1	0.8
CN(C)c1nc(N(C)C)nc(N(C#N)Cc2ccc(Cl)cc2)n1	-0.3
